Shown are actives, neighbours in structure and some others; about 19% of the full set was active somewhere.
TDP1 cell CPT – DT40-hTDP1 cell growth loss with CPT; AID 686979; 420,000 tested, 12% active; Potency, µM (doses to about 46.2 µM), for inactives: at the top dose activity change, negative = growth inhibition, most hits filed as inhibitors; chicken DT40 Tdp1-/-;hTDP1 cells + 20 nM CPT, ATP luminescence, 48 h; also: potency is read from the fitted curve at half-maximal effect; % is scaled to controls: 0 for no effect and ±100 for the full control effect; nearly all actives have a fitted effect of over 55% in size
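Cell growth measured by CellTiter-Glo luminescence after a minimum 48 h, 37 C compound exposure with 20 nM CPT in Tdp1-knockout DT40 cells stably expressing hTDP1, seeded 400/well; qHTS titration format.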
TGFb SMAD3 inh – TGF-b pathway inhibition. Potency, µM (doses to about 46.1 µM), without a hit: at the top dose activity, negative = inhibition, most hits filed as inhibitors. AID 588855. 410,000 tested, 1.2% active. HepG2 CAGA-GFP TGF-b/SMAD3 reporter, GFP fluorescence, 18 h; TGF-beta stimulated, 500 pg/mL final; also: potency is read from the fitted curve at half-maximal effect; % is scaled to controls: 0 for no effect and ±100 for the full control effect; nearly all actives have a fitted effect of over 65% in size
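Read-out: total well GFP (ex488/em500-530) summed from mean per-cell fluorescence. Cells: HEPG2 CAGA-GFP, 1% FBS DMEM, 18 h at 37 degrees C with 500 pg/mL final TGF-beta. Unstimulated wells served as the full-inhibition control; stimulated DMSO wells = 0%.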
HepG2 viability – counter-screen for TGF-b inhibitors: cytotoxicity in HepG2 cells; HepG2 CAGA-GFP viability, ATP luminescence, 18 h; Potency, µM (top dose mostly 46.1 µM), for the others: top-dose activity change, negative = cytotoxicity, most hits filed as cytotoxic; 410,000 tested, 0.76% active; AID 588856; also: potency is read from the fitted curve at half-maximal effect
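CellTiter-Glo luminescence gave cytotoxicity after 18 hours at 37 degrees C. The cells were HepG2 CAGA-GFP in 1% FBS DMEM, stimulated with 500 pg/mL TGF-beta after compound addition. %Activity was normalised to no-cell wells (complete cell-killing) and DMSO (no toxicity), and curves were fitted and classified.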
IL1B secr inh – blocks inflammasome-driven IL-1 beta release. activity change, % at 57.5 µM. THP-1 LPS/ATP IL-1B secretion, AlphaLISA, 16 h; active compounds read low. 360,000 tested, 4.7% active; in the data active = activity change below about -50%; inconclusive = mostly about -30% to -49%; also: % is scaled to controls: 0 for no effect and ±100 for the full control effect
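Secreted IL-1B measured by AlphaLISA bead assay after 16 h compound exposure of THP-1 cells; compounds (final up to 57.5 uM) added 1 h before LPS (250 ng/mL) and ATP (1.25 mM) stimulation; lower signal means less secretion.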
DT40 TDP1 no CPT – qHTS for Inhibitors of human tyrosyl-DNA phosphodiesterase 1 (TDP1): qHTS in cells in absence of CPT | DT40 Tdp1-/- hTDP1 cells, no CPT, ATP luminescence, 48 h | Potency, µM (series often up to 46.2 µM), for the others: at the highest dose activity change, negative = growth inhibition, hits mostly inhibitors | 420,000 tested, 15% active; also: potency is read from the fitted curve at half-maximal effect; % is scaled to controls: 0 for no effect and ±100 for the full control effect; nearly all actives have a fitted effect of over 55% in size
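Growth of hTDP1-complemented DT40 Tdp1-knockout cells is measured by ATP luminescence after at least 48 hr compound exposure at 37 °C, with DMSO substituting for the 20 nM CPT used in the parallel screen.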
S-ASM inh – blocks human secretory acid sphingomyelinase | P17405 | placental ASM, HMU-PC fluorogenic substrate, 60 min | Potency, µM (doses to about 57.5 µM), inactives show top-dose activity change, negative = inhibition, most hits filed as inhibitors | 340,000 tested, 0.006% active; also: potency is read from the fitted curve at half-maximal effect
Target sequence (P17405 47-631 limits assumed): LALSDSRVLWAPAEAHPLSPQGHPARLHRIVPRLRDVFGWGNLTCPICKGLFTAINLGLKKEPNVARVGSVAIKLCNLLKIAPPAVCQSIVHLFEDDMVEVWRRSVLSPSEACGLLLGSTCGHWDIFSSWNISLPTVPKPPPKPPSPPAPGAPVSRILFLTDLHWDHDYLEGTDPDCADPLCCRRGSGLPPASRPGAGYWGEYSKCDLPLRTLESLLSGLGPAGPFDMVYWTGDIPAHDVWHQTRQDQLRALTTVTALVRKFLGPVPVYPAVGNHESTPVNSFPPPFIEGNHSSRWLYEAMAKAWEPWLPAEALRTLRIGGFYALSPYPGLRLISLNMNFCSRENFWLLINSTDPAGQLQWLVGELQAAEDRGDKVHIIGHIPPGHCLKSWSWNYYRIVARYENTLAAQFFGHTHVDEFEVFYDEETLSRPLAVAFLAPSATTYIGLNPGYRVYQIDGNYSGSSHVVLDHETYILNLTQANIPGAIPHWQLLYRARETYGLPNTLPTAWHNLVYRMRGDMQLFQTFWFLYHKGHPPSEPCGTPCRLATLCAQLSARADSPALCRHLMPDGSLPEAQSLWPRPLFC
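HMU-PC0 cleavage (9 uM final) by human placental ASM, 60 min at 37 °C following 10 min compound exposure at RT; stopped at pH 10, fluorescence Ex 386/Em 447 nm.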
An asterisk follows results filed as active; i = inactive; ? = inconclusive; / = no result given; [ ] = remark or other dose. Unless noted, calls follow the shape of the dose curve; as a rule, active = well fitted curve in the direction sought with a large enough effect; inconclusive = small, poorly fitted or top-dose-only effect, or another doubt; inactive = no such curve, though single readings can be large; an effect the other way counts as inactive or inconclusive.

SMILES	TDP1 cell CPT	TGFb SMAD3 inh	HepG2 viability	IL1B secr inh	DT40 TDP1 no CPT	S-ASM inh
O=C(CN(c1ccccc1)S(=O)(=O)c1ccccc1)NCCSc1nc2ccccc2s1	?	0%	-22%	54	18µM*	-4%
COc1ccc(CCN2C(=O)CN(Cc3ccccc3)CC2=O)cc1OC	4%	-3%	-4%	-9	-2%	4%
CC(C)(C)C(=O)NCCc1csc2nc(-c3ccc(F)cc3)nn12	?	-26%	-34%	/	15µM*	/
O=C(CN1C(=O)c2ccccc2S1(=O)=O)c1ccc(Cl)cc1Cl	-4%	-5%	-7%	-13	-15%	0%
O=C(Cn1ncc2c3ccccc3n(Cc3cccc(Cl)c3)c2c1=O)NCCCc1ccccc1	3%	14%	9%	/	-18%	/
Cc1ccc(-c2csc(NC(=O)CSc3nc4ccccc4[nH]3)n2)cc1	21µM*	?	-23%	-13	23µM*	?
Cc1cccc2nc(-c3ccccn3)c(Nc3ccc(F)cc3)n12	12µM*	?	-53%	/	18µM*	/
C(=N\Nc1nc2ccccc2[nH]1)/c1ccc2ncccc2c1	?	?	-74%	0	0.82µM*	1%
CC(C)(C)NC(=O)NC(=O)Cn1cc(C(F)(F)F)ccc1=O	-13%	0%	-16%	-1	-5%	-1%
Cc1ccc(CN2c3ccccc3-c3nc(SCC(=O)Nc4c(C)cc(C)cc4C)ncc3S2(=O)=O)cc1	?	-13%	0%	/	?	/
O=C(Cc1ccccc1)Nc1ccc(-c2nnc(-c3ccco3)o2)cc1	-20%	-10%	0%	4	-7%	2%
COC(=O)[C@]1(Cc2ccccc2)N[C@H](CN(C)C(C)=O)[C@@H]2C(=O)N(Cc3ccccc3)C(=O)[C@@H]21	-6%	-1%	-5%	16	4%	5%
COc1ccc(C(=O)ON=C2C=C(C)C(=O)C(C)=C2)cc1	13µM*	-2%	-11%	?	23µM*	3%
Cc1ccc(C)c(S(=O)(=O)N2CCCC2CNC(=O)C(=O)NCCc2ccco2)c1 (stereo unspecified)	?	-25%	1%	7	?	-5%
CCOc1ccc(CCN2C(=S)N([C@@H](CC(C)C)CN3CCC[C@@H]3CN3C(=S)NC[C@@H]3CC(C)C)C[C@@H]2CC(C)C)cc1	?	-14%	1%	13	?	/
COc1ccc(S(=O)(=O)N2CCOCC2)cc1NC(=O)CN1C(=O)CN(C)C1=O	-4%	2%	-1%	3	5%	0%
Cc1n(C)c2cc(Cl)ccc2[n+]1Cc1ccccc1	?	4%	-1%	-1	23µM*	8%
Cn1c(N)nc2nc(CCc3ccccc3)c(=O)[nH]c2c1=O	-10%	10%	-18%	-1	10%	i
Cc1ccc(SCC(=O)NCc2ccc(F)cc2)cc1	4%	6%	3%	20	-4%	-1%
O=C(COC(=O)CNC(=O)c1ccc([N+](=O)[O-])o1)Nc1ncc(Cl)cc1Cl	?	?	-54%	-92*	-7%	2%
COc1cc(OC)cc(C(=O)NNC(=O)CN2C(=O)NC3(CCCC3)C2=O)c1	-15%	7%	6%	-16	7%	2%
Oc1[nH]c2ccc(Br)cc2c1N=NC(=S)Nc1ccc(F)cc1	1.3µM*	10µM*	-65%	-2	2.9µM*	-19%
CCC(=O)N(C)C[C@@H]1Oc2ncc(Br)cc2C(=O)N([C@H](C)CO)C[C@H]1C	-3%	1%	-1%	42	-11%	/
CCOC(=O)c1c(NC(=O)CCN2CCOCC2)sc(C)c1-c1ccccc1	21µM*	-22%	-11%	-78*	23µM*	-4%
CCCC(=O)NC(C)c1nc(-c2ccc(C)cc2)no1 (stereo unspecified)	?	-4%	1%	14	?	4%
SMILES	TDP1 cell CPT	TGFb SMAD3 inh	HepG2 viability	IL1B secr inh	DT40 TDP1 no CPT	S-ASM inh
COC(=O)c1cc2c(s1)-c1cc(F)ccc1OC2	-10%	3%	6%	-2	-19%	i
O=[N+]([O-])c1ccc(CSc2ccc(S(=O)(=O)N3CCOCC3)cn2)cc1	?	-17%	2%	-64*	?	-2%
Cc1noc(C)c1-c1ccc2ncnc(NCc3cccs3)c2c1	12µM*	/	/	/	23µM*	/
COc1ccc(-c2nc3cnc(OCc4ccccc4)nc3n(CCC#N)c2=O)cc1	16%	/	/	/	20%	/
COc1ccccc1N(CC(=O)Nc1ccc2c(c1)OCCO2)S(=O)(=O)c1ccc(C)cc1	?	0%	29%	-10	9.2µM*	1%
O=S(=O)(Nc1cc(S(=O)(=O)N2CCOCC2)ccc1NCC1CCCO1)c1ccccc1 (stereo unspecified)	1%	6%	3%	-5	4%	-1%
Cc1ccc(NC(=O)C(=O)NCc2ccc(/C=C(/C#N)C(=O)NCc3cccnc3)o2)cc1C	?	0%	7%	0	16µM*	6%
Cc1ccc2c(c1)C=CC(C)N2C(=O)c1ccccc1 (stereo unspecified)	?	-3%	0%	41	16µM*	-1%
CCOC(=O)c1sc2ccc(S(=O)(=O)N3CCOCC3)cc2c1N	?	18%	-9%	-9	-25%	39%
Cc1ccc2c(CC(=O)Nc3ccccc3C(F)(F)F)coc2c1C	-6%	?	-42%	/	-6%	/
C=CCn1c(SCC(=O)c2c(N)n(CCC)c(=O)n(C)c2=O)nc2sc(CC)cc2c1=O	6.5µM*	-23%	3%	0	5.8µM*	5%
CSc1ccc(Cn2c(C)c(C(=O)NCc3ccc(Cl)c(Cl)c3)sc2=O)cc1	?	?	-4%	-58*	?	/
O=C(C[C@H]1CC[C@@H]2[C@H](COC[C@@H](O)CN2Cc2cccc(F)c2)O1)NCC1CCCCC1	21µM*	/	/	22	21µM*	/
COc1ccc(Cl)cc1NC(=O)COC(=O)CC(C)(C)CC1=NS(=O)(=O)c2ccccc2N1	?	?	-37%	/	21µM*	/
O=C(NCc1ccc(Cl)cc1)C1CCN(S(=O)(=O)c2ccc3c(c2)CCCN3C(=O)C2CCC2)CC1	16µM*	0%	-21%	/	21µM*	/

Screens from PubChem.
